Lmaj promast: reduces viability of Leishmania major promastigotes | AID 1063 | hit rate 9% among 200,000 | inhibition, % at 10 µM | resazurin fluorescence viability; in the data active means inhibition above about 50%;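 further: promastigotes grown with compound for 44 hours at 28 °C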
CHOP inh: blocks CHOP induction under ER stress. CHO-K1 CHOP-promoter luciferase, tunicamycin-induced, 15-18 h. inhibition, % at 10 µM. hit rate 3.8% among 220,000;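 active means compounds that reduced the stress-induced luciferase reporter signal by more than about 70% of percent inhibition, limit read from the data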;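 further: 0% = tunicamycin plus vehicle and 100% = wells without tunicamycin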
Arbovirus inh: blocks arbovirus infection; arbovirus infection cell-based antiviral screen; inhibition, % at 10 µM; hit rate 0.37% among 200,000; in the data active means inhibition above about 30%
WT yeast gro inh: growth inhibition of WT yeast, mitochondrial fusion screen. mitochondrial fusion phenotypic screen, WT strain. inhibition, % at 10 µM. hit rate 2.1% among 190,000. AID 1362; in the data active means inhibition above about 58%; tested in S. cerevisiae
* = called active by the depositor; / = no result shown. The list is not random: actives were taken first. Their share in the collection is about 12%.

SMILES	Lmaj promast	CHOP inh	Arbovirus inh	WT yeast gro inh
Cc1ccc(-n2nc(C)cc2Nc2ncc(Cl)cc2Cl)cc1	3	25	-7	74
CCC/C=N/NC(=O)c1ccccc1O	2	-5	2	-1
CCCCOc1ccc(C(O)C(CN2CCCCC2)c2ccccc2)cc1 (centres undefined)	70*	27	37*	11
Cc1ccc(Cn2cc(S(=O)(=O)c3ccc(C(C)C)cc3)c(=O)c3cc4c(cc32)OCO4)cc1	65*	13	3	-4
Cc1cccc(C)c1OCCNC(=O)c1ccc2ccccc2n1	7	41	-3	68*
CCCOc1ccc(C(=O)NCC(c2ccco2)N(C)C)cc1OC (centres undefined)	-4	-3	-1	-21
Cc1nnsc1C(=O)N/N=C/c1ccccc1	42	29	-3	-8
CC(=O)NCCNC(=O)c1ccc(-n2c(C)ccc2C)cc1	2	1	-3	-10
O=C(N=Nc1c(O)[nH]c2ccc(Cl)cc12)c1cc(-c2cccs2)nc2ccccc12	52*	-21	-10	-5
CCCNC(=O)CN1C(=O)NC(CCc2ccccc2)C1=O (centres undefined)	-7	-7	17	-17
C#Cc1cccc(NC(=O)c2ccc(Cl)cc2Cl)c1	/	-12	/	/
CCN(CC)CCn1c2ccccc2c2nc3ccc([N+](=O)[O-])cc3cc21	/	-4	/	/
Cc1ccc(NC(=O)Nc2ccc(F)cc2)nc1	1	77*	0	-8
Cc1c(F)cccc1NS(=O)(=O)c1ccc2c(c1)NC(=O)CO2	1	-22	4	0
Cc1cc(NC(=O)COC(=O)[C@@H](NS(=O)(=O)c2ccc(Br)cc2)C(C)C)no1	/	0	/	/
C#CCNC(=O)C1=C[C@H](c2ccc(Br)cc2)C[C@H](OCCCCO)O1	-10	13	0	-18
Cc1ccc(NC(=O)C2CCN(S(=O)(=O)c3c(C)noc3C)CC2)cc1C	99*	12	-9	-6
O=C(Nc1nc(SCc2ccc(F)cc2)ns1)c1ccco1	-9	19	19	68*
CCOC(=O)c1c(C)n(C)c2ccc(O)c(CN3CCC(C)CC3)c12	61*	6	4	7
O=C(CNS(=O)(=O)c1ccc(F)cc1)N1CCCCCC1	-5	-24	-4	25
O=C(O)CN1C(=O)/C(=C/C=C/c2ccccc2)SC1=S	-11	-10	13	7
COc1ccc(S(=O)(=O)Nc2cc(C)ccn2)cc1	-4	14	10	-1
Cc1oc(-c2ccccc2)[n+]([O-])c1C	-4	/	-2	69*
COc1ccc(NC(=O)N(CCCN2CCOCC2)Cc2cccnc2)c(OC)c1	7	/	2	25
CCOc1ccc(NC(=O)COC(=O)C2(C)CC2(Cl)Cl)c([N+](=O)[O-])c1 (centres undefined)	-1	97*	6	57
SMILES	Lmaj promast	CHOP inh	Arbovirus inh	WT yeast gro inh
O=S(=O)(c1ccccc1)N1CCN(C2CCN(Cc3ccccc3)CC2)CC1	96*	38	-13	8
CC(C)[C@@H](C(=O)OCC(=O)Nc1ccc2c(c1)OCO2)N1C(=O)c2ccccc2C1=O	82*	26	-5	-11
COCCN1C(=O)N[C@@H](c2ccco2)C(C(C)=O)=C1C	-5	3	3	1
COc1ccc(C(C[N+](=O)[O-])c2c(-c3ccccc3)cc3ccccn23)c(OC)c1 (centres undefined)	100*	-193	-11	24
COc1ccc(-n2sc3c(c2=S)-c2cc(OC)ccc2NC3(C)C)cc1	7	91*	-26	22
CC(=O)Nc1ccc(S(=O)(=O)NC2(C(F)(F)F)N=C(c3ccccc3)NC2=O)cc1 (centres undefined)	-4	12	13	-12
COCCCn1c(=S)[nH]c2c(sc3ccccc32)c1=O	28	-22	1	34
COc1cccc(C(=O)C2CCCN(Cc3cn(CC(N)=O)c4ccccc34)C2)c1 (centres undefined)	13	27	-9	-5
O=C(c1ccc(Cl)c(Cl)c1)c1cnc(Nc2ccccc2)s1	-13	56	6	87*
Cc1ccccc1NC(=O)N1CCN(C/C=C/c2ccccc2)CC1	3	-3	0	-4
CCC(C)(C)C(=O)Nc1ncc(S(=O)(=O)c2ccc([N+](=O)[O-])cc2)s1	81*	50	14	-10
N=C1C(c2ccccc2)=C(O)CN1CCO	-8	9	5	-5
CC(C)C1COC(c2cccn2Cc2ccccc2Cl)=N1 (centres undefined)	-4	4	9	65*
CCN1C/C(=C/c2ccc(N3CCOCC3)cc2)C(=O)/C(=C/c2ccc(N3CCOCC3)cc2)C1	100*	39	5	14
COc1ccccc1NC(=O)C(=N\O)/C(C)=N/O	-2	22	-5	-20
COc1ccc(N(C(=O)CNC(=O)c2cccs2)C(C(=O)NCC2CCCO2)c2ccccc2)cc1OC (centres undefined)	-3	31	2	2
Cc1nc(C(N)=O)nc2ccccc12	/	10	/	/
Cc1cc(Cl)cc(C)c1OCCCCn1ccnc1	100*	44	-13	76*
CCN(CC)S(=O)(=O)c1cccc(-c2nnc(SCC(=O)NC3CCCCCCC3)n2N)c1	-2	14	-10	10
COc1ccc(/C=C2/SC(=S)N(CCC(=O)O)C2=O)cc1	-4	84*	8	0
C=CCn1c(SCc2ccccc2Cl)nnc1-c1sc2nc(C)cc(C)c2c1N	/	1	/	/
CCCCCNC(=O)CCn1c(=O)oc2ccccc21	0	37	1	-11
Cc1cccc(/C=C2\CCC(=C3SCCCS3)C2=O)c1	0	78*	-1	-3
CCn1c(CCNC(=O)c2ccc(Cl)c(Cl)c2)nnc1SCCOc1ccc(OC)cc1	-4	5	-12	1
COc1cc(/C=N/NC(=S)N/N=C/c2cc(OC)c(OC)c(OC)c2)cc(OC)c1OC	55*	-24	-10	14
SMILES	Lmaj promast	CHOP inh	Arbovirus inh	WT yeast gro inh
Cc1ccc(-n2c(N)c(C(=O)Nc3c(C)n(C)n(-c4ccccc4)c3=O)c3nc4ccccc4nc32)cc1C	79*	91*	-2	-6
Cc1cccc(N2CCN(c3ccc(N4C(=O)CCCC4=O)cc3[N+](=O)[O-])CC2)c1C	58*	84*	6	8
CCCN1C/C(=C/c2cccc([N+](=O)[O-])c2)C(=O)/C(=C/c2cccc([N+](=O)[O-])c2)C1	101*	100*	0	-8
COc1ccc(C2=NNC(=O)CC2)cc1	1	-3	-7	-4
O=C(COC(=O)c1ccccc1O)Nc1cc([N+](=O)[O-])ccc1Cl	/	3	/	/
C#CC(N)CCC(=O)O (centres undefined)	/	-11	/	/
COCC(C)NC(=O)c1cc(-c2cccc(OC)c2)on1 (centres undefined)	-8	-36	-4	97*
O=C(c1ccco1)n1nc(-c2ccccc2)nc1NCc1ccco1	0	81*	-6	-7
CN(C)c1ccc(C2CC(c3cccc(NS(C)(=O)=O)c3)=NN2C(=O)c2ccccc2)cc1 (centres undefined)	60*	-8	-7	5
O=C(c1cccc(N2C(=O)C3CC=CCC3C2=O)c1)N1CCCc2ccccc21 (centres undefined)	-7	-16	2	-1
O=c1c2cc3c(cc2[nH]c(=S)n1C1CCN(Cc2ccccc2)CC1)OCO3	26	-4	2	5
COc1ccc(C)cc1NS(=O)(=O)c1ccc(NC(=O)CN(c2cc([N+](=O)[O-])ccc2C)S(C)(=O)=O)cc1	0	10	-25	15
